Usually inhibition stands for the relative decrease from the control value, in per cent.

Common to all, as to type: functional
Assay [1] concerns the target Solute carrier family 2, facilitated glucose transporter member 1 (Homo sapiens) (UniProt P11166). Kind of assay: ST_JUDE_LEISH: Cytotoxicity at 2uM final concentration against transgenic Leishmania Mexicana promastigotes LmGLUT1 that are glucose transport deficient and complemented with the human glucose transporter GLUT1. Activity is measured by DNA content using SYBR green in vitro.

For assay [2], the target named is Hexose transporter 1 (Plasmodium falciparum) (UniProt O97467). Briefly: ST_JUDE_LEISH: Cytotoxicity at 2uM final concentration against transgenic Leishmania Mexicana promastigotes LmPfHT that are glucose transport deficient and complemented with the Plasmodium falciparum hexose transporter. Activity is measured by DNA content using SYBR green in vitro.
Assay [3] has as its target Glucose transporter (Leishmania mexicana) (UniProt O61059). Kind of assay: ST_JUDE_LEISH: Cytotoxicity at 2uM final concentration against transgenic Leishmania Mexicana promastigotes LmGT2 that are glucose transport deficient and complemented with the L. Mexicana glucose transporter 2. Activity is measured by DNA content using SYBR green in vitro.

Chain of Solute carrier family 2, facilitated glucose transporter member 1 (Homo sapiens) (P11166 whole entry): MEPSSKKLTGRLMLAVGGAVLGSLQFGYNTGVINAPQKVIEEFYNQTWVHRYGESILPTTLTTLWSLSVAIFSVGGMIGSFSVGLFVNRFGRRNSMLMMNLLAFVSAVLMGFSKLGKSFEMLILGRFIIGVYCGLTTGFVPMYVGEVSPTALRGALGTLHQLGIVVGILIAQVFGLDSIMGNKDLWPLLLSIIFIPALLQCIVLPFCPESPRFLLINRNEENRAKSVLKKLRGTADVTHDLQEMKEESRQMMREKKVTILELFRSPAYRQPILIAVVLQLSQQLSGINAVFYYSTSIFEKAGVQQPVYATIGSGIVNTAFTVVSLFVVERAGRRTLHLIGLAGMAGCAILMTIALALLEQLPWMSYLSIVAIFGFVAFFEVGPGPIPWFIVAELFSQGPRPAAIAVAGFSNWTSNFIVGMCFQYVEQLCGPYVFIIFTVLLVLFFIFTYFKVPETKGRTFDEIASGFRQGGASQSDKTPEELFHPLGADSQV

Consider `CC(C)(C)OC(=O)[C@H](CC(N)=O)NC(=O)c1ccc(-c2ccc(-c3nc4cc(C(F)(F)F)ccc4[nH]3)s2)cc1`, for which the inhibition in assay [1] is 5.01%; in assay [2] it was 3.22%; in assay [3], 1.57%.

Turning to `FC(F)(F)c1ccc2[nH]c(-c3ccc(-c4cccc(CNCc5ccccc5)c4)cc3)nc2c1`, the inhibition came out at 7.1% in assay [1], 4.87% in assay [2] and 7.33% in assay [3].

For the molecule `Cc1cccc2nc(-c3ccc(-c4ccc(CN5CCN(c6ccncc6)CC5)cc4)s3)[nH]c12`, the inhibition was found to be 2.98% in assay [1], 2.29% in assay [2] and 1.09% in assay [3].

With `CC1(C)N=C(N)N=C(N)N1c1cccc(C(F)(F)F)c1`, the inhibition in assay [1] was -1.8%; in assay [2] it was -0.92%; in assay [3], -3.44%.

Regarding `O=C(/C=C/c1ccc(Cl)c(Cl)c1)NCCCCCN1CCC(NC(=O)Nc2cc(Cl)ccc2Cl)CC1`, the inhibition in assay [1] stood at 9.69%; in assay [2], 8.99%; in assay [3], 9.67%.

For `O=C(/C=C/c1ccc(Cl)c(Cl)c1)NCCCCCN1CCCN(C(=O)Nc2cc(F)cc(F)c2)CC1`, the inhibition in assay [1] turned out to be 9.22%; in assay [2], 8.04%; in assay [3] it was 8.86%.

On to `O=C(Nc1cccc(C(F)(F)F)c1)NC1CCN(c2ccnc3cc(Cl)ccc23)C1` (stereo not drawn), for which the inhibition is -0.97% in assay [1], -2.13% in assay [2] and 0.93% in assay [3].

On to `COc1ccc(CNC(=O)c2cnc3c(O)cccc3c2Nc2cccc(NC(=O)c3ccc(Cl)c([N+](=O)[O-])c3)c2)cc1`, for which the inhibition worked out at 0.79% in assay [1], 6.77% in assay [2] and 4.02% in assay [3].

In the case of `Cc1[nH]c(C)c(-c2cccc(-c3ccc(OC(F)(F)F)cc3)c2)c(=O)c1Br`, the inhibition in assay [1] was 1.89%; in assay [2], 4.46%; in assay [3] it was -1.64%.

As to `O=C(NCc1ccc(F)cc1)Nc1cccc(-c2ccc(-c3nc4ccccc4[nH]3)cc2)c1`, the figures for the inhibition in assay [1], in assay [2] and in assay [3] were 1.76%, 0.3% and -0.44%, respectively.

As for `CC1CN(c2cnn(Cc3cccc(NC(=O)Nc4ccc(-c5ccccc5)cc4)c3)c(=O)c2Cl)CC(C)N1` (stereo not drawn), the inhibition in assay [1] was determined as 8.54%; in assay [2], 5.56%; in assay [3] it was 7.15%.

These data come from ChEMBL document CHEMBL3433997, “St. Jude Leishmania screening dataset” (2016).
